Compounds without any hit were thinned out: in the full panel of roughly 83,000, 20% have a hit.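 Values shown are percent growth following 48 h exposure of cells in 96-well plates to a single concentration of compound; below 10 was considered active.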 The source made the active and inactive calls.

This assay deals with MDA-MB-435 melanoma. Nature of the assay: NCI-60 one-dose screen, 48 h (100 = growth as untreated, 0 = no growth, -100 = all killed). The note with it: 10 µM unless noted.
For `Cc1ccc(-c2csc(NC(=O)CN3CCN(c4cc5c(cc4F)c(=O)c(C(=O)O)cn5C4CC4)CC3)n2)cc1`, the growth was 14.4% (inactive). `O=C(Nc1ccc(-c2nc(N3CCOCC3)c3cccn3n2)cc1)Nc1cccnc1`: the growth was 3.87% (active). Regarding `CC(=O)OC[C@]12CCC(C)(C)C[C@H]1[C@@]1(O)[C@H](O)C[C@@H]3[C@@]4(C)CCCNC(C)(C)[C@@H]4CC[C@@]3(C)[C@]1(C)CC2`, the growth was 109% (inactive).

Consider `Cn1ccnc1C(=O)C(=O)Nc1ccc(CC(=O)Nc2ccccc2)cc1`, for which the growth is 101% (inactive). As for `O=[N+]([O-])c1ccc(-c2nc(N3CCOCC3)c3c4c(sc3n2)CCCC4)cc1`, the growth was 99.1% (inactive). As for `O=C1/C(=C\c2cn(-c3ccccc3)nc2-c2ccc(-c3cccs3)cc2)CCc2ccccc21`, the growth was -24.6% (active). The same measure for `Cc1ccc(-c2cc(-c3ccc(Cl)cc3)nc(NC(=O)c3cccnc3)n2)cc1`: 99.8% (inactive); for `C[C@@H]1CCC[C@H]1CC(N)C(=O)O` (some centres not stated): 98.6% (inactive); for `CSc1nnc(-c2cnn3c2NC(c2ccccc2)C3)n1-c1ccc(C(F)(F)F)cc1` (configuration not stated): -25.7% (active). Consider `COc1ccccc1Nc1nc2c(s1)C1=CC[C@H]3[C@@H]4CC[C@H]([C@H](C)CCCC(C)C)[C@@]4(C)CC[C@@H]3[C@@]1(C)CC2`, for which the growth was 103% (inactive). Regarding `CCOC(=O)c1ccc2[nH]c(O)c(C(=Nc3ccc(N(C)C(=O)CN4CCN(C)CC4)cc3)c3ccccc3)c2c1`, the growth was -42% (active). With `COc1ccc(-c2nnc(-c3ccc4c(c3)nc(-c3ccncc3)n4C3CCCCC3)o2)cc1`, the growth is 75.9% (inactive).

The values above are taken from PubChem BioAssay (NCI).
